Assay results: ChEMBL document CHEMBL3988442, “University of Dundee, Small-Polar-MMV Screening Library” (2021)
In all, about 48,000 compounds went through this assay and about 13,000 (27%) showed an effect of 50% or more. The list shows a part of the results.

What follows are compounds tested on Wolbachia pipientis (assay: Anti-Wolbachia Cell-Based Screen). Conditions: 5 µM.
Assay type: functional
Design: scale not given: in the data most compounds retested in dose-response had high values

Row | SMILES | Percent Effect
1 | Cc1occc1C(=O)N1C[C@@H]2CCCO[C@@H]2[C@H](NS(C)(=O)=O)C1 | 108.4%
2 | CCOC(=O)N1CCN(CC(=O)Nc2nnc(CC)s2)CC1 | -11.16%
3 | Cc1noc(C)c1CN1CCC2(COCc3cnc(N(C)C)nc32)C1.O=C(O)C(F)(F)F (stereo not drawn) | -6.223%
4 | CC(c1cc(F)ccc1F)N1CCN(C(=O)c2ccc(=O)[nH]c2)CC1 (stereo not drawn) | -31.75%
5 | Cc1oc(C(=O)O)cc1S(=O)(=O)Nc1ccccc1F | 96.87%
6 | CCc1c(C(=O)N2CCN(C)[C@@H]3CS(=O)(=O)C[C@@H]32)[nH]c2ccccc12 | -4.01%
7 | COCCN1CC2(CCCN(Cc3cc(=O)c(OC)co3)C2)CCC1=O (stereo not drawn) | 3.181%
8 | CC(C)Oc1cccc(CN2CCC(C(C)N3CCOCC3)CC2)c1 (stereo not drawn) | 8.799%
9 | CCn1cc(S(=O)(=O)N2CCCCCC2c2cc(C)on2)cn1 (stereo not drawn) | 92.08%
10 | CCCc1cc(CNC2CCN(c3nc4ccccc4s3)CC2)on1 | 114.2%
11 | CC(CCSc1ccccc1)N1CCN(C(=O)c2cccs2)CC1 (stereo not drawn) | 0.564%
12 | O=C(CCc1ccsc1)N1CCC(Nc2cccnn2)CC1 | 87.13%
13 | Cc1nc(CN2CCC(CNC(=O)C3CCOC3)CC2)oc1C (stereo not drawn) | -1.518%
14 | O=C(c1ccc(OCC2CC2)nc1)N1CCCC(n2ccnc2)C1 (stereo not drawn) | -1.875%
15 | Cc1ccc(C(=O)N2CCc3ncnc(C)c3CC2)o1 | -4.866%
16 | O=S1(=O)CCC(c2nnc(-c3cnc4onc(C5CC5)c4c3)o2)C1 (stereo not drawn) | -6.363%
17 | CNS(=O)(=O)c1ccc(C(=O)NCCc2ccccn2)cc1 | -0.4969%
18 | Cc1nc(N(C)C)ncc1C(=O)N(Cc1ccncc1)CC1CCCO1 (stereo not drawn) | -9.755%
19 | O=c1n(Cc2ccc(F)cc2)nc2ncccn12 | 93%
20 | Cc1cccc(-n2nc(CC(C)C)nc2[C@H](C)O)c1 | -4.735%
21 | COc1cccc2c1OCC(CNc1ccc(C)nn1)C2 (stereo not drawn) | -0.7094%

Row | SMILES | Percent Effect
22 | Cc1ccc(N2CC3(COCCN(Cc4cnn(C)c4)C3)OCC2=O)s1.O=C(O)C(F)(F)F (stereo not drawn) | -8.814%
23 | CN(C)S(=O)(=O)N1CCCC1c1cccc(-n2ccnc2)n1 (stereo not drawn) | 119.1%
24 | COc1cccnc1NC(=O)COC1CCCC1 | 13.24%
25 | NC(=O)c1nc2c(s1)CCN(C(=O)Nc1cccc(Cl)c1)CC2 | 103.6%
26 | O=C(O)C(F)(F)F.c1cncc(COC2COC3(CCN(c4cnccn4)CC3)C2)c1 (stereo not drawn) | 8.045%
27 | CCN(CCN1CCCCCC1)C(=O)c1cnc(-c2cccnc2)nc1 | -4.892%
28 | C[C@H](O)CNc1cc(-c2cn[nH]c2)ncn1 | 139.4%
29 | Cc1nccn1CCCC(=O)N1CCCC(c2noc(C(C)C)n2)C1 (stereo not drawn) | 94.02%
30 | CC(C)Nc1ccnc(N2Cc3cnc(C(C)(C)C)nc3C2)n1 | 10.33%
31 | CC(C)CN1CCN(C(=O)c2cc(=O)c3ccccc3[nH]2)CC1 | -0.8051%
32 | COc1ccccc1-n1nc(CC(C)C)nc1Cc1nnc(N)s1 | 123.6%
33 | CC(NC(=O)N(C)Cc1cnn(C)c1)c1nncn1C (stereo not drawn) | -30.3%
34 | Cc1ccc(CN(Cc2ccccn2)C(=O)[C@H]2CC[C@@H](N)C2)s1 | -33.4%
35 | COc1cc(N2CC[C@H]3O[C@@H](C(=O)NC4CCCC4)CC[C@H]32)ncn1.O=C(O)C(F)(F)F | 90.73%
36 | Cc1cccc(N2CCN(CCCNC(=O)c3nccn3C)CC2)c1 | 29.8%
37 | CC(C)(C)CC(NC(=O)c1nc(=O)[nH][nH]1)c1ccc(F)cc1 (stereo not drawn) | -5.789%
38 | COC(=O)N1CCC(Nc2cccc(F)c2C(C)=O)CC1 | 7.066%
39 | Cc1nn(C2CCCC2)c2nc(C(C)(C)CN3CCN(C)CC3)[nH]c12 | 98.14%
40 | CC(=O)c1cccc(NC(=O)CN2CCCCC2C(=O)N2CCCC2)c1 (stereo not drawn) | -9.292%
41 | CCCc1noc(C(C)S(=O)(=O)Cc2nc(C3CC3)no2)n1 (stereo not drawn) | -3.55%
42 | CCNC(=O)NC1CCCN(c2ccc(C)cc2)C1=O (stereo not drawn) | -8.82%

Row | SMILES | Percent Effect
43 | COc1cc(N2C[C@H]3CN(CCN4CCCC4)C(=O)[C@H]3C2)ncn1 | -15.15%
44 | Cn1cnc(S(=O)(=O)NCCN2CCCCCC2=O)c1Cl | -2.808%
45 | Cc1cccc(CS(=O)(=O)CC(=O)NCCCOC(C)C)c1 | -2.072%
46 | Cc1c[nH]nc1C1CCN(S(=O)(=O)N(C)C)CC1 | -12.28%
47 | CCN(Cc1cnn(CC)c1)C(=O)CN1C(=O)CCc2ccccc21 | -11.46%
48 | COCc1nc(Cn2c(C)cc(C(F)(F)F)cc2=O)no1 | 116.4%
49 | Cc1cc(C)nc(C2(C)CCCN2CCO)n1 (stereo not drawn) | 123.6%
50 | CC(C)Oc1cccc(C(O)CNC(=O)NCc2cccs2)c1 (stereo not drawn) | -2.917%
51 | Cc1cc(C)n(CC2(CNC(=O)C(c3ccccc3C)N(C)C)CC2)n1 (stereo not drawn) | -3.627%
52 | O=C(COc1cccc(Br)c1)N1CCN(c2nccs2)CC1 | 20.8%
53 | CN(C)CCN1CCCC12CCN(C(=O)c1cccn1C)CC2.O=C(O)C(F)(F)F.O=C(O)C(F)(F)F | -18.28%
54 | CC(C)N(C)Cc1nnc2n1CCCN(C(=O)C1CCCO1)C2 (stereo not drawn) | -11.05%
55 | CC1CCCCN1C(=O)c1n[nH]c(=O)c2ccccc12 (stereo not drawn) | 115.2%
56 | Cc1cc(CCC(=O)N2CCC(O)CC2)ccc1Br | -5.317%
57 | CN1CCN(C(=O)[C@H]2C[C@@H]3CCN(c4ncc(F)cn4)C[C@@H]3O2)CC1.O=C(O)C(F)(F)F | -9.48%
58 | CN(CCS(=O)(=O)c1cc(Cl)ccc1Cl)CC(N)=O | 6.108%
59 | O=C(NCC1(CO)CC1)c1ccccc1Cl | 3.943%
60 | Cn1ccc2ccc(C(=O)N3CCN(C(=O)N4CCOCC4)CC3)cc21 | 0.8109%
61 | O=C(O)C(F)(F)F.O=C(O)C(F)(F)F.c1ccc(OCc2n[nH]c3c2CN(Cc2cccs2)C3)nc1 | -9.854%
62 | O=C(C1CCCC1)N1CCOc2cccc(F)c21 | 1.761%
63 | OC(CN1CCCc2cc(OC(F)F)ccc21)Cn1cccn1 (stereo not drawn) | -16.69%
